Assay results reported in PubChem BioAssay (Tox21).
Records with an inconclusive call do not appear. Active and inactive are the calls of the source. Unless noted, calls follow the shape of the dose curve; as a rule, active = well fitted curve in the direction sought with a large enough effect in the repeat runs; inconclusive = weak or mixed curves; inactive = no such curve, though single readings can be large; an effect the other way counts as inactive or inconclusive.

How the values were obtained:
[1] = target: Luciferin 4-monooxygenase (Photinus pyralis) (UniProt P08659); test: qHTS assay to identify small molecule inhibitors of firefly luciferase (AID 1224835); also: nearly all actives have a fitted effect of over 25% in size
Procedure, shortened: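 Inhibition of purified Photinus luciferase is measured by luminescence. Substrate levels (D-luciferin, ATP) sit at their KM values. Each compound is tested in a concentration series.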

[2] = qHTS assay to identify small molecule agonists of the constitutive androstane receptor (CAR) signaling pathway - cell viability counter screen (AID 1224836); also: nearly all actives have a fitted effect of over 45% in size
Procedure, shortened: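 Compound titrations (15 concentrations) went onto HepG2-CYP2B6-hCAR cells 4 h after seeding, alongside PK11195 at a final 0.75 uM; a 23 h, 37 C/5% CO2 incubation preceded CellTiter-Fluor viability measurement.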

[3] = qHTS assay to identify small molecule antagonists of the constitutive androstane receptor (CAR) signaling pathway - cell viability counter screen (AID 1224837); also: nearly all actives have a fitted effect of over 45% in size
Procedure, shortened: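 HepG2 cells stably carrying hCAR and CYP2B6-2.2kb reporter, stimulated with 50 nM CITCO and compounds at 15 concentrations for 23 h at 37 C. Viability measured by CellTiter-Fluor fluorescence.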

[4] = target: Nuclear receptor subfamily 1 group I member 3 (Homo sapiens) (UniProt Q14994); test: qHTS assay to identify small molecule antagonists of the constitutive androstane receptor (CAR) signaling pathway (AID 1224838); also: nearly all actives have a fitted effect of over 40% in size
Procedure, shortened: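 HepG2 cells stably carrying hCAR and a CYP2B6-2.2kb luciferase reporter, seeded 4 hrs before compound (15 concentrations). Stimulated with 50 nM CITCO for 24 hr at 37 C. ONE-Glo luminescence read after 30 min at room temperature.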

[5] = target: Nuclear receptor subfamily 1 group I member 3 (Homo sapiens) (UniProt Q14994); test: qHTS assay to identify small molecule agonists of the constitutive androstane receptor (CAR) signaling pathway (AID 1224839); also: nearly all actives have a fitted effect of over 15% in size
Procedure, shortened: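 In this screen, CAR-driven CYP2B6 promoter activity is measured by luminescence in HepG2-CYP2B6-hCAR cells after 24 h with test compounds and 0.75 uM PK11195 (final concentration).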

[6] = qHTS assay to identify small molecule antagonists of the estrogen related receptor signaling pathway with the pleiotropic PPARgamma coactivator (PGC) from Tox21 10K library - cell viability counter screen (AID 1224840; active = well fitted cell-killing curve with a large enough effect in the repeat runs, not every such curve was filed as active; also: nearly all actives have a fitted effect of over 40% in size)
Procedure, shortened: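 PGC/ERR cells (2,000/well) plated 6 h, then compound-treated for 17.5 h at 37 C. Viability measured by CellTiter-Fluor fluorescence after 30 min at 37 C, multiplexed with the pathway assay.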

[7] = qHTS assay to identify small molecule antagonists of the estrogen related receptor signaling pathway with the pleiotropic PPARgamma coactivator (PGC) from Tox21 10K library (AID 1224841; call rule not given here; also: actives are mostly falling curves and most rising ones were filed inactive; nearly all actives have a fitted effect of over 50% in size)
Procedure, shortened: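 PGC/ERR cell line, 2,000 cells/well, pre-incubated 6 hours at 37 C, then exposed to compounds for 18 hours at 37 C; luciferase read with One-Glo luminescence after 30 min at room temperature.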

[8] = qHTS assay to identify small molecule agonists of the estrogen related receptor signaling pathway with the pleiotropic PPARgamma coactivator (PGC) from Tox21 10K library (AID 1224842); also: nearly all actives have a fitted effect of over 15% in size
Procedure, shortened: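 Luminescence from One-Glo (30 min, room temperature) measured after PGC/ERR cells had 18 h at 37 C with pinned compound (23 nL in DMSO). Cells had been seeded at 2,000 per well and pre-incubated 6 h.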

[9] = qHTS assay to identify small molecule agonists of the hypoxia (HIF-1) signaling pathway - cell viability counter screen (AID 1224844; calls by dose curve; also: nearly all actives have a fitted effect of over 50% in size)
Procedure, shortened: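 HRE-bla ME-180 cells, 2,000/well in 0.5% dialyzed FBS medium, treated 17 h at 37C with compounds. Viability read in the same wells as the bla reporter, by CellTiter-Glo luminescence after 30 min at room temperature.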

[10] = qHTS assay to identify small molecule agonists of H2AX (AID 1224845; active = well fitted activation curve with a large enough effect in the signal ratio in the repeat runs, not every such curve was filed as active; the % refers to the signal ratio)
Procedure, shortened: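 Phospho-H2AX Ser139 measured by HTRF (ex 320 nm; em 665 and 620 nm) after 24 hr antibody incubation. Compounds, 15 concentrations, 0.76% DMSO, were applied to CHO-K1 cells for 3hr at 37C before lysis.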

[11] = qHTS assay to identify small molecule agonists of H2AX - cell viability counter screen (AID 1224847; calls by dose curve; also: top concentration of the series differs between compounds; nearly all actives have a fitted effect of over 30% in size)
Procedure, shortened: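 Read-out: CellTiter-Glo luminescence, 30 min RT. Cells: wild-type CHO-K1, 1000/well, 10% FBS, plated overnight at 37C. Treatment: 15 concentrations, 3 hr, 37C, 0.76% DMSO.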

[12] = qHTS assay to identify small molecule antagonists of the estrogen related receptor (ERR) signaling pathway from Tox21 library (AID 1224848); also: nearly all actives have a fitted effect of over 50% in size
Procedure, shortened: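 Reading was by luminescence 30 min after ONE-Glo addition. Before that, ERR cells at 2,000 per well had rested 6 h at 37 C/5% CO2 and then received pin-tooled compounds in DMSO for 18 h at 37 C.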

[13] = qHTS assay to identify small molecule agonists of the estrogen related receptor (ERR) signaling pathway from Tox21 library (AID 1224849; calls by dose curve; also: nearly all actives have a fitted effect of over 15% in size); settings: ERR reporter cell line, ONE-Glo luciferase, 18 h; at 92.4 µM (top of the series) unless noted
Procedure, shortened: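 ERR reporter cells (NTP line) pre-incubated 6 hours at 37 C, then exposed to compounds for 18 hours at 37 C. ONE-Glo luciferase luminescence was read after 30 minutes at room temperature.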

[14] = qHTS RealTime-Glo MT Cell Viability Assay in HepG2 cells - 24 hour (AID 1224867); also: nearly all actives have a fitted effect of over 50% in size
Procedure, shortened: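 HepG2 cells (600/well) were dispensed with RealTime-Glo reagents, incubated 5 h at 37 °C, then treated with compounds in DMSO for up to 40 h. Nonlytic NanoLuc luminescence reflecting viable cells was read at each stated time point.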

[15] = qHTS RealTime-Glo MT Cell Viability Assay in HEK293 cells - 32 hour (AID 1224868)
Procedure, shortened: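 HEK293 cells seeded with NanoLuc/prosubstrate reagent, rested 5 h at 37 C, then dosed and kept at 37 C up to 40 h. Nonlytic real-time luminescence from viable cells read at 0, 8, 16, 24, 32 and 40 h.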

[16] = A CellTox Green Cytotoxicity Assay to monitor cytotoxicity in HEK293 cells - 0 hour (AID 1224869); also: nearly all actives have a fitted effect of over 50% in size
Procedure, shortened: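 HEK293 cells, 600/well, were preincubated 5 hours and then exposed to compounds at 37 C for up to 40 hours. A cell-impermeant cyanine dye staining dead-cell DNA was read by fluorescence at 0, 8, 16, 24, 32 and 40 h time points.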

[17] = qHTS RealTime-Glo MT Cell Viability Assay in HepG2 cells - 40 hour (AID 1224870); also: nearly all actives have a fitted effect of over 50% in size
Procedure, shortened: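 Real-time viability: cells seeded at 600 per well together with NanoLuc and cell-permeant prosubstrate, compounds added after 5 h incubation. Luminescence tracked at 0, 8, 16, 24, 32 and 40 h of exposure.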

[18] = qHTS assay to identify small molecule agonists of the hypoxia (HIF-1) signaling pathway (AID 1224846; active = well fitted activation curve with a large enough effect in the signal ratio in the repeat runs, not every such curve was filed as active; the % refers to the signal ratio)
Procedure, shortened: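 HRE-bla ME-180 beta-lactamase reporter cells in medium with 0.5% dialyzed FBS, pre-incubated 5 h then exposed to compounds 17 h at 37C, 5% CO2; reporter induction read with CCF4-AM FRET substrate.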

[19] = target: Thyrotropin receptor (Homo sapiens) (UniProt P16473); test: qHTS assay to identify small molecule agonists of the thyroid stimulating hormone receptor (TSHR) signaling pathway (AID 1224843; calls by dose curve; also: nearly all actives have a fitted effect of over 45% in size)
Procedure, shortened: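 HEK293 cells stably bearing the thyrotropin receptor were plated at 800 cells/well and challenged with compound (30 min, RT). Accumulated cAMP was quantified via cAMP-d2 competing for cryptate-tagged antibody.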
% is scaled to controls: 0 for no effect and ±100 for the full control effect.

Chain of Thyrotropin receptor (Homo sapiens) (P16473 whole entry, looked up): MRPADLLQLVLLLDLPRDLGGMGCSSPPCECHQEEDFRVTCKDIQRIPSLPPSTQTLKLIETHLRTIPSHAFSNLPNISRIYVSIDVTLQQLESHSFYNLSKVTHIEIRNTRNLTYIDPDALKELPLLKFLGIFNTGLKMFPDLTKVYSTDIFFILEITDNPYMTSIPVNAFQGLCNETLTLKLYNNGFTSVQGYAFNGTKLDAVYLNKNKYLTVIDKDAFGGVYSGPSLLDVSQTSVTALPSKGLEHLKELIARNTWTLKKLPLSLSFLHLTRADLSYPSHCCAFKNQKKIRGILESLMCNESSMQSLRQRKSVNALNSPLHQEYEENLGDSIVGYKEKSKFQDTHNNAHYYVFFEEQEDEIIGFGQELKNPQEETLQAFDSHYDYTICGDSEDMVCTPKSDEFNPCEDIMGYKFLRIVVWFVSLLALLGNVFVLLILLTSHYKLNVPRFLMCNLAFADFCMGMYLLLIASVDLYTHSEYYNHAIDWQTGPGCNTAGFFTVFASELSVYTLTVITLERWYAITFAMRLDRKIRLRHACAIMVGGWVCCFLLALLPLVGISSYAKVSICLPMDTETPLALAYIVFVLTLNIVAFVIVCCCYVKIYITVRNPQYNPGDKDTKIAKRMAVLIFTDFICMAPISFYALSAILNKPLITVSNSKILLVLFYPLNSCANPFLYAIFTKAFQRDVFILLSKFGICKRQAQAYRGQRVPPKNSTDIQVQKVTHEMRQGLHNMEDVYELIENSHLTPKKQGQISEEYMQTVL
Chain of Luciferin 4-monooxygenase (Photinus pyralis) (P08659 whole entry, looked up): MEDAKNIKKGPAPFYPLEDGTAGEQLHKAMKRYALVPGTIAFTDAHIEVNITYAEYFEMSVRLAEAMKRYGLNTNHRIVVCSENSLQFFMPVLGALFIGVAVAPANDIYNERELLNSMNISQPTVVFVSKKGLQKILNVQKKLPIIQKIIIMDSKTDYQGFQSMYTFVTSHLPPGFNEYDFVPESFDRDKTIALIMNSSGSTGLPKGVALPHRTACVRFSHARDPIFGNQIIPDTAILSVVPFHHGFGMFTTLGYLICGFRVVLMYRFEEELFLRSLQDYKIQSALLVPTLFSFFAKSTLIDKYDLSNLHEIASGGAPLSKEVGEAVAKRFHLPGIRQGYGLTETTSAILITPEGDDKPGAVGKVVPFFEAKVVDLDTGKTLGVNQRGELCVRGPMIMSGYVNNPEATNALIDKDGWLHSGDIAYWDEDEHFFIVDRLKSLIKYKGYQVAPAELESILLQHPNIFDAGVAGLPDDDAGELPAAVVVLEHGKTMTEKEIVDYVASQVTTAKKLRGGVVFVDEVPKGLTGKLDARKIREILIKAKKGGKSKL
Chain of Nuclear receptor subfamily 1 group I member 3 (Homo sapiens) (Q14994 whole entry, looked up): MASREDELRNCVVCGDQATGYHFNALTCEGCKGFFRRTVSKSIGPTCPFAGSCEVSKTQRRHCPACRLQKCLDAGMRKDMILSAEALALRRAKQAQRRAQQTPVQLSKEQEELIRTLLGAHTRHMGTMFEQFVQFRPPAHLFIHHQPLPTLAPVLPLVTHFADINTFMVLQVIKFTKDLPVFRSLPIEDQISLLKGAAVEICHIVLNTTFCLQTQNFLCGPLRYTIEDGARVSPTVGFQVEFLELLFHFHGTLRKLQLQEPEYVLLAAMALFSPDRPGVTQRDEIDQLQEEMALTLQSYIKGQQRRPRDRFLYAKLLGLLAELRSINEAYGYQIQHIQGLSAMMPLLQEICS

NC(=O)c1ccc(N)cc1
inactive: Potency [1] | Potency [2] | Potency [3] | Potency [4] | Potency [5] | Potency [6] | Potency [7] | outcome [8] | Potency [9] | outcome [10] | Potency [11] | Potency [12] | activity change, positive = activation [13] 8.51% | Potency [14] | Potency [15] | Potency [16] | Potency [17]

C=COCC1CCC(CO)CC1 (configuration not stated)
inactive: Potency [1] | Potency [2] | Potency [3] | Potency [4] | Potency [5] | Potency [6] | Potency [7] | outcome [8] | Potency [9] | outcome [10] | Potency [11] | Potency [12] | activity change, positive = activation [13] 2.36% | Potency [14] | Potency [15] | Potency [16] | Potency [17]

FC(F)OC(Cl)C(F)(F)F (configuration not stated)
inactive: Potency [1] | Potency [2] | Potency [3] | Potency [4] | Potency [5] | Potency [7] | outcome [8] | Potency [9] | outcome [10] | outcome [18] | Potency [11] | Potency [12] | activity change, positive = activation [13] 8.92% | Potency [14] | Potency [15] | Potency [16] | Potency [17]

CC(C)NCC(O)c1ccc(NS(C)(=O)=O)cc1 (configuration not stated)
inactive: Potency [1] | Potency [2] | Potency [3] | Potency [4] | Potency [5] | Potency [6] | Potency [19] | Potency [9] | outcome [10] | Potency [11] | Potency [14] | Potency [15] | Potency [16] | Potency [17]

CCN(CC)CCOCCOC(=O)C1(c2ccccc2)CCCC1
inactive: Potency [1] | Potency [2] | Potency [4] | Potency [5] | Potency [6] | Potency [9] | outcome [10] | Potency [11] | Potency [14] | Potency [15] | Potency [16]

CN1CCC(=C2c3ccccc3CC(=O)c3sccc32)CC1
inactive: Potency [1] | Potency [2] | Potency [3] | Potency [4] | Potency [5] | Potency [6] | Potency [19] | Potency [9] | outcome [10] | Potency [11] | Potency [14] | Potency [15] | Potency [17]

CC(C)(C)NCCNC(C)(C)C
inactive: Potency [1] | Potency [2] | Potency [3] | Potency [4] | Potency [5] | Potency [7] | outcome [8] | Potency [19] | Potency [9] | outcome [10] | outcome [18] | Potency [11] | Potency [12] | activity change, positive = activation [13] 3.81% | Potency [14] | Potency [15] | Potency [16] | Potency [17]
